# Screening results: PubChem BioAssay, National Center for Advancing Translational Sciences (NCATS)
# The entries come from a sample that favours hits as a whole.
# Pf Dd2 inh – Plasmodium falciparum Dd2 growth inhibition; P. falciparum Dd2 growth, SYBR Green, 72 h; Potency, µM (series often up to 28.9 µM), without a hit: at the highest dose activity, negative = inhibition, most hits filed as inhibitors; 120,000 tested, 4.3% active; active = well fitted inhibition curve with a large enough effect;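 note: plate controls were DMSO vehicle for no effect and reference drug for full effect; nearly all actives have a fitted effect of over 65% in size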
#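 Readout: SYBR Green fluorescence, 485 nm excitation, 535 nm emission, after ~16 h lysis at 37C. Before that, Dd2-infected red cells (2.5% hematocrit) grew 72 h with compound, 29 uM top final concentration.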
# Numbers without * were called inactive; i = inactive; ! = not active in a repeat; [ ] = another dose, or the depositor's remark. Potency is the fitted concentration of half-maximal effect.
SMILES,Pf Dd2 inh
CN(C)C(=O)c1cc(-c2ccc(Cl)nc2)nc2c1cnn2C,-6.0%
CC(C)c1ccc(-c2nc(C3CC(=O)N(c4ccc(F)c(Cl)c4)C3)no2)cc1 (stereo not given),22.0%
O=C(O)CCc1ccnc(N2CCCC2)c1,6.8%
CCC(=O)N1CCc2cc(Br)cc(S(=O)(=O)CCC(=O)N3CCN(c4cc(C)ccc4C)CC3)c21,-8.9%
CCCN(CCC)CCCNC(=O)c1cc2c(=O)n(C)c3ccccc3c2s1,10µM*
Cc1nc2c(c(-c3ccc(O)cc3)n1)CN(Cc1cccnc1)CCC2,-1.2%
COc1ccc(-c2cn3c(n2)CO[C@@H](CNS(C)(=O)=O)C3)cc1,i
CCn1nccc1C(=O)N1CCOc2ccc(CCC(N)=O)cc2C1,-14.4%
CN1C[C@@H](NC(=O)NC2CCCCC2)C[C@H]1c1nc(-c2cccnc2)no1,32.5%[44.1 µM]
CC1CCCCN1C(=O)c1ccc2c(c1)N(Cc1cccc(Cl)c1)C(=O)c1ccccc1S2=O (stereo not given),-12.4%
COC[C@@H]1CN(Cc2ccc(Cl)cc2F)C[C@H]1C(=O)NC1CC1,-13.9%
Fc1ccc(Nc2nc(-c3cccc(Cl)c3)c3c(n2)-c2ccccc2OC3)c(F)c1,-14.9%
Cc1n[nH]c(C)c1C(N)C(=O)NCc1ccccc1-n1ccnc1C (stereo not given),-7.5%
CCOc1ccc(NC(=O)c2cc3n(n2)CC(c2ccc4c(c2)OCO4)OC3)cc1 (stereo not given),-3.8%
O=C(Cc1ccc(Cl)cc1)NCc1nnc2cc(-c3nc(C4CC4)no3)ccn12,0.447µM*
CCc1n[nH]c(CC2CCN(C(=O)c3ccccc3)CC2)n1,-6.1%
CN1C[C@@H](NC(=O)c2cnccn2)C[C@H]1c1nc(-c2ccc(OC(F)(F)F)cc2)no1,14.1µM*
CC(C)c1ccc(OCC(=O)NC(Cc2c[nH]c3ccccc23)C(=O)O)cc1 (stereo not given),42.7%
O=C(C1COc2ccccc2O1)N(Cc1cccnc1)c1nc2ccc(Cl)cc2s1 (stereo not given),i
Cc1cc(C2CCC2)nc(N2CCN(C)C3(CCNC(=O)CC3)C2)n1 (stereo not given),-24.5%
Cc1ccc(NC(=O)CN(C)S(=O)(=O)c2cccc3cccnc23)cc1F,i
COCCCNC(=O)c1ccc(Cn2c(SCc3ccc(F)cc3)nc3cccnc32)cc1,-21.8%
O=C1NC2(CCCN(Cc3ccncc3)C2)Oc2ccccc21 (stereo not given),-20.9%[44.1 µM]
COCCNC(=O)CCCn1c(SCC(=O)NCc2ccc(C)cc2)nc2c(sc3ccccc32)c1=O,22.0%
Cc1cc(Cl)ccc1-c1cccc(CN)c1,14.1µM*
SMILES,Pf Dd2 inh
COc1ccc(CN2CCc3nc(C4CC4)nc(-c4ccc(O)cc4)c3C2)cc1,i
COc1cccc(C(=O)N2C[C@@H]3CCN(C)C[C@]3(C(=O)O)C2)c1C,3.1%
Cc1ccc(-n2nc(C)c3c(C)c(CCC(=O)NCc4cccc(Cl)c4)c(C)nc32)cc1C,-6.4%
O=C1NCCCCCCN(C(=O)c2ccco2)[C@H]2C[C@H](c3nc(Cc4ccccc4)no3)C[C@@H]12,7.94µM*
CC(=O)NC1(C)CN(Cc2ccc(-c3cccc(C(F)(F)F)c3)s2)C1,7.08µM*
COc1ccc(C2NC(=O)NC(C)=C2C(=O)Nc2ccccc2)cc1OC (stereo not given),-23.3%
COc1cc(Cl)c(C)cc1NC(=O)c1cn(CC(C)C)c(=O)c2cc(OC)c(OC)cc12,-0.3%
COC1C(=O)N(C2CCN(C(=O)CCc3c[nH]c4ccccc34)CC2)C12CCOCC2 (stereo not given),-11.3%
COc1ccc(C2C=C(c3ccc(Cl)cc3)Nc3nc(NC(=O)CCC(=O)O)nn32)cc1 (stereo not given),-5.3%
CCOc1ccccc1CN1CCC2(CCN(CCC(C)C)CC2)Oc2ccccc21,1µM*
O=C(c1ccc2c(c1)N(Cc1ccccc1F)C(=O)c1ccccc1S2(=O)=O)N1CCCCC1,i
O=C(CCc1nc2cccnc2n1Cc1cccs1)Nc1cccc(Cl)c1,11.2µM*
COc1ccc(-c2cn3c(n2)sc2cc(C(=O)NCc4ccccc4)ccc23)cc1,16.1%
COc1ccc(C(=O)Nc2nc3c(s2)C[C@@H]2[C@](C)(CO)[C@H](O)CC[C@@]2(C)[C@@H]3CC(=O)NCCNC(C)=O)cc1,i
COc1ccc(N(C(=O)COc2ccccc2OC)S(=O)(=O)c2ccc(Cl)cc2)cc1,122.9%
Cc1ccc(NC(=O)Nc2ccc(C)n(CC(=O)NC3CCCC3)c2=O)cc1,-3.4%
CC(C)Nc1ncnc2c1CN(C1CCNC1)C(=O)CN2C (stereo not given),17.7%
Cc1ccccc1Cc1noc(-c2nc(-c3ccccc3F)no2)n1,-6.7%
CN1CC2CN(C(=O)c3ccsc3)CC(C1)O2,2.1%
COc1ccc(CNC(=O)CC(c2ccc(OC)cc2)N2Cc3ccccc3C2=O)cc1 (stereo not given),1.8%
COC(=O)c1sc(-c2ccccc2)cc1NC(=O)c1cccc(Cl)c1,451.4%[5.79 µM]
CC1=C[C@@H](CNC(=O)Cc2ccccc2)[C@H](C(C)C)C[C@H]1Cc1nc2ccncc2[nH]1,-9.7%[44.1 µM]
COc1ccc(Nc2ncnc3c2cnn3-c2ccc(C)cc2C)cc1,-18.9%
O=C1NC2(CCCN(Cc3cccnc3)C2)Oc2ccccc21 (stereo not given),-14.7%[44.1 µM]
Cc1cccc(NC(=O)Cc2csc(COc3cccc(C)c3)n2)c1,37.8%
SMILES,Pf Dd2 inh
CSc1cccc(NC(=O)C2CCN(c3nc4ccccc4[nH]3)CC2)c1,i
Cc1cccc(N2CCN(C(=O)Cn3c(=O)c4cccn4c4ccc(F)cc43)CC2C)c1 (stereo not given),i
COc1ccc(CNC2CN(C(=O)OC(C)(C)C)C2)cc1,-12.5%
Cc1ccc2[nH]c(=O)c3cc(C(=O)NCCCN4CCC(C)CC4)sc3c2c1,8.91µM*
CS(=O)(=O)N(C1CCOCC1)C1CN(C(=O)c2c[nH]c3ccccc23)C1,-18.5%
Cc1nc(N2CCCCC2)n(CC(=O)Nc2cccc(F)c2)c(=O)c1C,3.98µM*
CCCCc1cc(C[C@H]2CNCC[C@H]2CC(=O)NCc2ccccc2)no1,-13.1%[44.1 µM]
C=CCNC(=O)N1CCC(O)(c2csc(CN3CCN(c4ccccn4)CC3)n2)CC1,1.5%
CC(C)C[C@@H]1N[C@H](C(=O)N2CCCC2)Cc2c[nH]c3cccc1c23,-18.3%[44.1 µM]
Cc1ccc(C(=O)N2CCC3(CCCNC3=O)C2)cc1N1CCNC1=O (stereo not given),-18.1%
COC[C@H]1CCCN1Cc1nc(C2(O)CCN(CC(C)C)CC2)cs1,i
COc1ccc(-c2[nH]nc3ncc(C(=O)NCCc4ccccc4)nc23)c(C)c1,-23.8%[44.1 µM]
Cn1nc(-c2cccs2)cc1[C@H]1CN2CC[C@H]1C[C@@H]2CNS(C)(=O)=O,-22.6%[44.1 µM]
Cc1ccc(C(=O)N2CCCN(c3cc(-c4ccc(Cl)cc4)[nH]n3)CC2)cn1,6.31µM*
CCOc1cc(=O)n2c(c1C(=O)Nc1ccccc1OC)CCCC2,6.1%
CC(C)C(=O)N1CCC(NCCOc2ccccc2Cl)CC1,-2.6%
COc1cccc(C(=O)N2CCC3(CC2)N=C(c2ccc(Br)cc2)NO3)c1,7.94µM*
O[C@@H]1C[C@@H](c2nc(-c3cnccn3)no2)N(CC2CCCCC2)C1,i
COCc1nncn1C1CCN(C(=O)C2(c3ccccc3)CC2)CC1,-20.3%
Cc1cc(C)n(C(C)CC(=O)NCc2ccc(Cl)cc2)n1 (stereo not given),2.4%
CN1C(=O)c2ccccc2Sc2ccc(NC(=O)COc3ccc(F)cc3)cc21,-0.2%
c1cnc2[nH]cc(-c3nc4ccncc4[nH]3)c2c1,10µM*!
